High-throughput results from PubChem BioAssay.
Sfp inh: qHTS Assay for Inhibitors of Bacillus subtilis Sfp phosphopantetheinyl transferase (PPTase); 4'-phosphopantetheinyl transferase ffp (Bacillus subtilis), Q9F4F7; Biochemical Sfp PPTase activity, qHTS; Potency, µM, for the others: largest response in the series, negative = inhibition, actives largely listed as inhibitors; 3.5% of 310,000 active; AID 1490, 2009;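 also: the enzyme is Sfp with the accession as filed and its product quenches rhodamine fluorescence; 0% = enzyme reaction without inhibitor and -100% = no enzyme wells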
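With Hepes-Na pH 7.6 buffer containing 10 mM MgCl2, Sfp (15 nM) modified BHQ-2-YbbR (12.5 uM) using rhodamine-CoA (5 uM). Two reads 30 minutes apart at 525/598 nm yielded each well's rate.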
L3MBTL1 block: qHTS Assay for the Inhibitors of L3MBTL1. AlphaScreen L3MBTL1–H3K9me1 peptide binding. Potency, µM (highest dose often 57.1 µM), for the others: top-dose activity, negative = inhibition, actives largely listed as inhibitors. 0.66% of 230,000 active. AID 485360, 2010; also: % is scaled to controls: 0 for no effect and ±100 for the full control effect; nearly all actives have a fitted effect of over 60% in size
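Read-out is AlphaScreen signal from streptavidin donor and nickel chelate acceptor beads (10 ug/mL final each) bridging L3MBTL1 (50 nM) and biotinylated K9-monomethylated H3(1-15) peptide (75 nM), after 30 min compound exposure at room temperature.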
HP1b binding inh: HTS for Inhibitors of HP1-beta Chromodomain Interactions with Methylated Histone Tails; 0.56% of 390,000 active; Potency, µM (highest dose often 114 µM), for the others: at the top dose activity change, negative = inhibition, actives largely listed as inhibitors; AlphaScreen HP1-beta / biotin-H3K9me3 peptide binding; Chromobox protein homolog 1 (Homo sapiens), P83916; also: nearly all actives have a fitted effect of over 70% in size
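AlphaScreen: HP1-beta (50 nM) preformed 30 min with biotin-H3(1-18)K9me3 peptide (50 nM) in PBS pH 7.4, 0.01% Tween-20. Compound added for 30 min at RT, then streptavidin donor/nickel chelate acceptor beads (10 ug/mL) for 30 min.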
JMJD2A Tudor inh: qHTS Assay for Inhibitors of JMJD2A-Tudor Domain; AID 504339, 2011; 4.4% of 390,000 active; AlphaScreen JMJD2A-Tudor / H3K4me3 peptide binding; Potency, µM (top dose mostly 114 µM), without a hit: at the top dose activity change, negative = inhibition, usual class: inhibitors; also: % is scaled to controls: 0 for no effect and ±100 for the full control effect; nearly all actives have a fitted effect of over 50% in size
G9a block: qHTS Assay for Inhibitors of Histone Lysine Methyltransferase G9a | Histone-lysine N-methyltransferase EHMT2 (Homo sapiens), Q96KQ7 | G9a H3K9 monomethylation, AlphaScreen, 2 h | Potency, µM (top dose mostly 102 µM), for inactives: at the highest dose activity, negative = inhibition, usual class: inhibitors | 8.8% of 350,000 active; also: % is scaled to controls: 0 for no effect and ±100 for the full control effect; nearly all actives have a fitted effect of over 75% in size
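Methyltransferase reactions run at room temperature for 2 h (20 nM enzyme, 500 nM biotin-H3K9 peptide, 20 uM SAM) after a 15 min compound preincubation; product detected by AlphaScreen beads and anti-H3K9me1 antibody.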
BAZ2B block: qHTS Assay for Inhibitors of BAZ2B; Bromodomain adjacent to zinc finger domain protein 2B (Homo sapiens), Q9UIF8; AlphaScreen BAZ2B-H3K14Ac peptide displacement; Potency, µM (series often up to 114 µM), without a hit: at the highest dose activity change, negative = inhibition, most hits filed as inhibitors; AID 504333, 2011; 4.4% of 360,000 active; also: % is scaled to controls: 0 for no effect and ±100 for the full control effect; nearly all actives have a fitted effect of over 60% in size
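AlphaScreen displacement of biotin-H3(5-23)K14Ac peptide (50 nM final) from BAZ2B (50 nM final) in PBS pH 7.4, 0.01% Tween-20; complex preformed 30 min RT, then compounds (top 110 uM) 30 min RT, beads 20 min dark.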
* hit, by the source's call; ? = inconclusive; . = no result shown; [ ] = dose if it differs, or a comment. Only some compounds are listed: those with a hit (about 12% of all), similar ones and a draw of the others. Calls follow the shape of the dose curve; as a rule, active = well fitted curve in the direction sought with a large enough effect; inconclusive = small, poorly fitted or top-dose-only effect, or another doubt; inactive = no such curve, though single readings can be large; an effect the other way counts as inactive or inconclusive. Potency is read from the fitted curve at half-maximal effect.

SMILES	Sfp inh	L3MBTL1 block	HP1b binding inh	JMJD2A Tudor inh	G9a block	BAZ2B block
COc1ccc(C(N)CCc2ccc(C)o2)cc1 (stereo unspecified)	-12%	-1%	-12%	?	79µM*	?
Cc1ccc(OCC(=O)Nc2ccc3nc(SCC(=O)N4CCCC4)sc3c2)cc1C	.	.	48%	-4%	2%[59 µM]	-19%
COc1ccc(/C(C)=N/NC(=S)NCCc2ccccc2)cc1	10%	-23%	-13%	?	-40%	25µM*
COc1ccccc1/C=C/C1=NC(=C\C=C/c2ccccc2)/C(=O)O1	0%	1%	?	56µM*	?	?
CCn1cc([N+](=O)[O-])c(C(=O)N2N=C(c3ccc(OC)cc3OC)CC2c2ccccc2O)n1 (stereo unspecified)	-16%	-17%	?	?	45µM*	-2%
Cc1ccc(S(=O)(=O)N/N=C/c2ccc(O)c(O)c2)cc1[N+](=O)[O-]	?	-9%	-18%	?	35µM*	-35%
Cn1nc(C(=O)Nc2ccc(S(=O)(=O)N3CCCCC3)cc2)c2ccccc2c1=O	-2%	9%	14%	-19%	?	-27%
COc1ccc(-n2nc3ccc(NC(=O)c4ccc(-c5cc(Cl)ccc5Cl)o4)cc3n2)cc1	.	.	36%	-5%	?	5%
CCOC(=O)N1CCc2c(sc(NC(=O)c3ccc(Cl)s3)c2C(N)=O)C1	50µM*	-22%	.	.	28µM*	-31%
COc1ccccc1CCNC(=O)Cc1c(C)c2c(cc(C)c3c(C)coc32)oc1=O	.	.	15%	-26%	-28%[59 µM]	0%
CC(C)(O)/C=C1/Oc2ccccc2C1N1CCCCC1 (stereo unspecified)	4%	-5%	38%	-1%	50µM*	-6%
Cc1cc(NC(=O)c2cccc(S(=O)(=O)N3CC(c4ccccc4)CC3=O)c2)no1 (stereo unspecified)	32%	-6%	17%	-24%	-8%[59 µM]	-1%
CCCCCC(=O)Nc1c(-c2cccs2)c(=O)c2ccccc2n1C	-1%	.	22%	-6%	7%	36%
COc1ccc(CNC(=O)c2ccc3nc(CCc4ccccc4)oc3c2)cc1OC	.	.	25%[57 µM]	-13%	7%[59 µM]	-19%
CC(C)C(=O)Nc1ccc(C(=O)Nc2ccc(Br)cc2F)cc1	-2%	.	41%	-7%	8%	.
O=C(O)[C@@H]1CCCN1C(=O)CCc1c[nH]c2ccccc12	10%	.	31%	-18%	-6%	5%
COCCn1c(CNC(=O)c2ccccc2C)nc2cccnc21	.	.	26%[57 µM]	-3%	42%[59 µM]	2%
CC1CC[C@@]2(OC1)OC1CC3C4CC=C5CC(O)CC[C@@]5(C)C4CC[C@]3(C)C1C2C (stereo partly specified)	-1%	.	.	.	-21%[2.33 µM]	.
O=C(COC(=O)c1ccco1)Nc1ccc(N2CCOCC2)cc1	.	4%	10%	-14%	22µM*	17%
COc1ccc(CNS(=O)(=O)NCc2ccc(OC)c(OC)c2)cc1OC	10%	26%	16%	3%	0%	0%
[O-]/C(=C(\C(=S)Nc1ccc(SC(F)F)cc1)[n+]1cccc(CO)c1)c1ccc(Cl)s1	?	-19%	-13%	?	25µM*	32µM*
CCC(=O)C1=C(c2ccc(OC)c(OC)c2)N(C(=O)CC)n2c(CC)nnc2S1	.	.	38%	-12%	17%[59 µM]	-23%
O=[N+]([O-])c1cc(-c2cnc3ccccc3n2)ccc1Cl	2%	-1%	-22%	-34%	-3%	-20%
O=C(NC(=O)c1csnn1)Nc1ccccc1Cl	3%	.	27%	-16%	89µM*	-20%
Cn1ncc([N+](=O)[O-])c1C(=O)Nc1cccc(Cl)c1	-1%	-2%[2.29 µM]	6%	-12%	12%[0.501 µM]	0%
SMILES	Sfp inh	L3MBTL1 block	HP1b binding inh	JMJD2A Tudor inh	G9a block	BAZ2B block
COCCCNC(=O)C1CCCN(S(C)(=O)=O)C1 (stereo unspecified)	-26%	-1%	25%	-1%	71µM*	-12%
COc1ccc(NC(=O)c2c(NCc3sccc3C)sc3c2CCCCC3)c(OC)c1	.	.	-18%	?	11µM*	32µM*
Cc1ccc(-c2csc3nnc(SCC(=O)N4CCN(Cc5ccccc5)CC4)n23)cc1	-8%	-1%	1%	-31%	25µM*	-39%
Cc1ccc(S(=O)(=O)Cc2ccc(C(=O)N3CCCCCC3)o2)cc1	9%	.	20%	-28%	-7%	3%
CC(C)CSc1n[nH]c(N)n1	4%	.	0%	-14%	13%	-7%
Cc1ccc(-c2ccc(CCC(=O)O)n2-c2cccc(C)c2C)cc1	.	.	-24%	35µM*	14µM*	45µM*
CCOC(=O)/C(=N\Nc1ncnc2ccccc12)c1ccc(OC)cc1	-19%	.	24%	-25%	10%	-32%
Oc1ccccc1CN1CCN(C(O)(c2ccccc2)c2ccccc2)CC1	-8%	-10%	2%	-17%	35µM*	50µM*
COc1ccc(C=C2c3ccccc3C(=O)c3ccccc32)c(OC)c1	-5%	?	.	.	28µM*	13µM*
COc1ccc(CNC(=O)COc2cc(O)c3c(c2)OC(C)(C)CC3=O)c(OC)c1	0%	-2%	2%	89µM*	.	9%[57.1 µM]
COc1cc2ccccc2cc1C(=O)N1CCN(c2nc3c(C)cc(C)cc3s2)CC1	.	.	15%	-20%	-25%[59 µM]	-30%
O=C1CC(c2cccc(O)c2)c2cc3c(cc2N1)OCO3 (stereo unspecified)	.	.	-2%	-20%	-2%[59 µM]	-24%
CC1=CC(C)(C)n2c(O)c(N=N)c3cc(C)cc1c32	-12%	-14%	?	50µM*	?	45µM*
CSc1nnc(NC(=O)c2nc(S(=O)(=O)Cc3ccccc3)ncc2Cl)s1	-10%	.	-2%[57 µM]	16µM*	50µM*	45µM*
COc1ccc(NC(=O)c2cc([N+](=O)[O-])ccc2NC(=O)CNCc2ccccn2)c(OC)c1	45µM*	.	-1%	79µM*	28µM*	?
CC(C)CC(CSc1ccc(Br)cc1)N1CCN(CCc2ccccc2)CCC1=O (stereo unspecified)	-4%	.	12%	-26%	.	.
CCOC(=O)c1c(C)n(C)c2ccc(O)c(CN(C)C)c12	-19%	-2%	-5%	-27%	?	-35%
Cc1c(N/N=C(\C#N)C(=O)c2ccc(Cl)cc2)c(=O)n(-c2ccccc2)n1C	7%	?	-3%	79µM*	?	25µM*
COC(C(=O)N/N=C(\C)CC(=O)Nc1ccc(Cl)cc1C)c1ccccc1 (stereo unspecified)	11%	3%	33%	-13%	-14%	-3%
Cc1c(C)n(Cc2ccc(Cl)cc2)c2ccc(C(=O)NCCN3CCOCC3)cc12	-19%	.	-8%	?	?	45µM*
